# In the library only some 7.2% were active in any assay of this set; here they are far more common.
# Sm TGR block: blocks Schistosoma mansoni thioredoxin glutathione reductase. Q962Y6. purified TGR, DTNB reduction, TNB absorbance 405 nm. Potency, µM (top dose mostly 114 µM), hits mostly inhibitors. 360,000 tested, 3% active. AID 485364; further: nearly all actives have a fitted effect of over 60% in size
#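 First, TGR (20 nM dispensed) and NADPH were mixed with compound. Second, a 15 min room-temperature incubation followed. Third, further NADPH and then DTNB were added to start the reaction. Finally, TNB absorbance was monitored kinetically.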
# RE007 growth inh: less growth of the S. pombe RE007 Vpr strain. S. pombe RE007 Vpr strain, BacTiter-Glo ATP luminescence, 24 h. Potency, µM (highest dose often 92.2 µM), most hits filed as inhibitors. 360,000 tested, 0.21% active. AID 651644; active means well fitted falling curve with a large enough effect; inconclusive means small, poorly fitted or top-dose-only effect; inactive means no such curve, though single readings can be large or run the other way; further: nearly all actives have a fitted effect of over 50% in size
#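 Fission yeast RE007 carrying one integrated HIV-1 vpr copy, seeded at OD 0.01 in PMG+AL medium with 23 nL pinned compound. Grown 24 h at 30 degrees; viability read by BacTiter-Glo luminescence after 5 min.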
# FMDV inh: foot and mouth disease virus antiviral activity; Potency, µM (top dose mostly 57.9 µM), most hits filed as inhibitors; 410,000 tested, 1.2% active; AID 1159524; FMDV antiviral cell-based qHTS; calls by dose curve; tested in HEK293T cells; further: read-out not given here; nearly all actives have a fitted effect of over 45% in size
# HCV inhibitor: inhibitors of hepatitis C virus infection. Huh7.5.1 HCVcc-Cre infection, luciferase reporter, 44 h. Potency, µM (titrated, usually from 41.8 µM), hits mostly inhibitors. 340,000 tested, 3.4% active
#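 A cell-based infection assay in which seeded cells (1,000 per well) receive test compound after 4 h, are inoculated with HCVcc-Cre at approximately 0.5 moi, and are incubated 44 h before luminescence detection.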
# MARV entry inh: blocks Marburg virus binding to or entry into cells; Marburg virus pseudotyped entry inhibition, cell reporter; Potency, µM (series often up to 37.8 µM), actives largely listed as inhibitors; 300,000 tested, 1.8% active; AID 540276; calls by dose curve; tested in HEK293 cells
# LASV entry inh: inhibitors of Lassa virus binding or cell entry | Lassa virus pseudotype entry inhibition, cell reporter | Potency, µM (series often up to 37.9 µM), actives largely listed as inhibitors | 300,000 tested, 1.2% active; calls by dose curve; tested in HEK293 cells; further: nearly all actives have a fitted effect of over 50% in size
# Numbers stand for hits; - = inactive; ? = inconclusive; . = not tested or not shown; [ ] = dose if it differs, or a comment. Unless noted, the call rests on the fitted dose curve; in most records, active means well fitted curve in the direction sought with a large enough effect; inconclusive means small, poorly fitted or top-dose-only effect, or another doubt; inactive means no such curve, though single readings can be large; an effect the other way counts as inactive or inconclusive.
SMILES,Sm TGR block,RE007 growth inh,FMDV inh,HCV inhibitor,MARV entry inh,LASV entry inh
CC(NC(=O)/C(C#N)=C/c1cn[nH]c1-c1ccccc1)c1ccccc1 (configuration not stated),-,-,-,?,?,11µM
Cn1cnc(C(=O)N2CCN(c3ccccc3)CC2)c1C(=O)N1CCN(c2ccccc2)CC1,20µM,-,-,?,.,.
CCn1ccnc1CN1CCC(n2nccc2NC(=O)c2ccccc2OC)CC1,-,-,10µM,-,-,-
COc1ccc(C2=NS(=O)(=O)N(C)C(C(=O)NCc3ccccc3)=C2)cc1OC,-,-,-,-,-,-
CCN1C(=O)C2(C(C(=O)c3ccc(C)o3)=C(O)C(=O)N2CCCN2CCOCC2)c2ccccc21 (configuration not stated),50µM,-,.,?,-,-
Cc1cccc(-n2ncc(C(=O)N3CCN(C4CCCCC4)CC3)c2C2CCN(C(=O)OC(C)(C)C)CC2)c1,-,.,-,.,.,?
CCCCCCN1C[C@H](O)[C@@H](n2cc(-c3ccc(F)cc3)nn2)C[C@H]1c1ccc(C)cc1,.,.,.,.,.,25µM
COCCn1c(C)cc(C(=O)COc2ccc(C)nc2[N+](=O)[O-])c1C,-,-,3.55µM,-,.,.
CC[C@H]1OC(=O)[C@H](C)C(=O)[C@H](C)[C@@H](O[C@@H]2O[C@H](C)C[C@H](N(C)C)[C@H]2O)[C@](C)(OC)C[C@@H](C)C(=O)[C@H](C)[C@H]2N(CCCCn3cnc(-c4cccnc4)c3)C(=O)O[C@]12C,.,.,-,.,.,.
COc1ccc(N2CCN(Cc3nc(N)nc(Nc4ccccc4OC)n3)CC2)cc1,-,-,-,-,18µM,?
COC(=O)c1cc(C(=O)OC)n(Cc2ccc(F)cc2)c1C,-,-,-,-,-,-
N=c1c2c(-c3ccccc3)c(-c3ccccc3)n(Cc3ccco3)c2ncn1Cc1ccco1,?,-,25µM,16µM,?,?
CCOC(=O)N1CCc2c(sc3c2c(=O)n(-c2ccccc2C(F)(F)F)c(=O)n3Cc2ccccc2C)C1,-,.,-,.,-,-
CC(C)n1c(O)c(/C=C2\C=NN=C2c2ccccc2)sc1=S,-,-,?,-,11µM,?
CN(C(=O)CSc1nnc(-c2ccccc2)c(-c2ccccc2)n1)C1CCS(=O)(=O)C1 (configuration not stated),-,-,-,-,-,-
COCCn1c(C)cc(C2=NNC(=Nc3ccccc3F)SC2)c1C,-,-,?,-,?,2µM
Cc1cccc(CS(=O)(=O)Cc2ccc(C(=O)NCc3cccs3)o2)c1,35.5µM,-,-,-,-,?
CCc1ccc(-n2c(CCC(=O)O)ccc2-c2ccc(F)cc2)cc1,?,.,-,.,-,-
C[N+]1(C)CCC(=C2c3ccccc3CC(=O)c3sccc32)CC1,28µM,-,-,-,-,-
CCOc1ccccc1C(O)C1=CC(=O)c2ccccc2C1=O (configuration not stated),.,-,-,-,-,-
CC(NC(=O)C1CCN(C(=O)N2CCOc3ccc(Cl)cc32)CC1)c1ccccc1 (configuration not stated),-,.,-,.,.,?
Cc1cc(CNC(=S)Nc2cccc(Cl)c2Cl)nn1C,13µM,-,-,-,.,.
COc1ccc(CN2CCN(C(=O)c3cc(OC)c(OC)c(OC)c3)CC2)cc1OC,-,-,-,-,-,-
Cn1cc(S(=O)(=O)N2CCc3ccccc32)cc1C(=O)Nc1ccc(Cl)cc1,-,-,28µM,?,.,.
COc1ccc(CCNC(=O)c2ccc3ccccc3n2)cc1OC,.,-,-,?,?,?
SMILES,Sm TGR block,RE007 growth inh,FMDV inh,HCV inhibitor,MARV entry inh,LASV entry inh
Cc1ccccc1CS(=O)(=O)Cc1ccc(C(=O)NCc2ccccn2)o1,13µM,-,-,-,-,-
CN1CC(=O)Nc2cc(C(=O)O)ccc21,-,.,-,.,.,-
COc1ccc(C(=O)N/N=C/c2cc(Br)ccc2O)cc1OC,-,-,-,11µM,8.9µM,2.5µM
O=C(Nc1nc(-c2ccccc2)cs1)c1ccc(S(=O)(=O)N2CCc3ccccc32)cc1,-,-,?,10µM,?,?
C[C@@H](C1=C(CCN(C)C)Cc2ccccc21)c1ccccn1,.,.,-,.,.,.
O=[N+]([O-])c1ccc2nc(-[n+]3c(-c4ccccc4)cc(-c4ccccc4)cc3-c3ccccc3)[nH]c2c1,-,-,-,?,?,23µM
COc1ccc(/C=N/NC(=O)C(=O)/C=C2\NC3(CCCC3)Cc3ccccc32)cc1,-,-,?,10µM,?,-
COc1ccc(/C=C2\CCC/C(=C\C=N\N(C)C)C2=O)cc1,-,-,-,?,-,-

# Screening data from PubChem.
